Experimental findings from PubChem BioAssay AID651610 (Broad Institute, 2012) are described below.

In all, about 360,000 compounds went through this assay and about 3,900 (1.1%) were called active.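 Rule for the calls: active = mean replicate inhibition score of at least 50 and every replicate individually at or above 50; inconclusive = only one of the two criteria met; inactive = mean below 50 and not all replicates reaching 50.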 This excerpt belongs to a sample that is enriched for actives.

The test is described as follows: inhibitors of HIV-1 Env-driven cell-cell fusion, primary screen, HeLa-JRFL effector, CEM21 target cells, luciferase (AID 651610).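 Note: 0% = plate neutral controls and 100% = maraviroc near 300 nM.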 The note with it: hits give high values; at 16.7 µM unless noted.
What is called inhibition is the change of the read-out against control, counted positive when it falls. `CCCCCCCCN1C(=O)[C@@H](CC(=O)NCc2ccc(C)o2)C[C@@]2(C(=O)OC)C1=C[C@H](C(C)(C)C)O[C@@H]2C`: the inhibition was 38% [at 12.3 µM] (inactive). With `O=C(COC(=O)c1ncc(Cl)c(Cl)c1Cl)NCc1cccs1` the figure was 80.8% [at 12.3 µM] (active); with `CCOC(=O)[C@]12CCC=C1N(CCC1=CCCCC1)C(=O)[C@H](CC(=O)NCc1ccc(C)o1)C2`, -8.89% [at 12.3 µM] (inactive). In the case of `O=C(Cc1ccccn1)NCC[C@H]1CC[C@@H](NS(=O)(=O)c2ccc(F)cc2)[C@H](CO)O1` it was -7.4% (inactive); in that of `C[C@H](O)C#Cc1ccc2c(c1)O[C@@H](CN(C)CC1CCCC1)[C@H](C)CN([C@@H](C)CO)S2(=O)=O`, -37.3% (inactive).

With `C[C@@H]1CCCCO[C@@H](CN(C)C(=O)Nc2cccc3ccccc23)[C@H](C)CN([C@H](C)CO)C(=O)c2cc(NS(C)(=O)=O)ccc2O1`, the inhibition was -3.83% (inactive). With `COc1ccc(C(O)c2nc(-c3ccc4c(c3)OCO4)cs2)cc1` (stereo not given) the figure was -6.46% [at 12.3 µM] (inactive). Take `COc1ccc([Si](C)(C)[C@@H]2[C@@H](CCO)O[C@]3(C(=O)N(Cc4ccccc4)c4ccc(N5CCC5=O)cc43)[C@H]2C)cc1`: the inhibition was 15.1% (inactive). On to `CC(C)NC(=O)N[C@@H]1CC[C@H](CC(=O)NCCN2CCCC2)O[C@@H]1CO`, for which the inhibition was 20.3% (inactive). In the case of `COc1ccc(-c2cc(-c3ccc(N)cc3)nc(N)c2C#N)cc1OC` it was 22.6% [at 12.3 µM] (inactive); in that of `Clc1ccc(C2CC(c3cccs3)n3ncnc3N2)cc1Cl` (stereo not given), 91.8% [at 12.3 µM] (active). With `O=C(c1ccccc1)N1CCC(CC2CC(c3ccc(Cl)cc3)=NO2)(C(=O)NCC2CCCCC2)CC1` (stereo not given) the figure was -114% [at 12.3 µM] (inactive); with `C/C=C/c1ccc2c(c1)O[C@H](CN(C)C(=O)c1ccc3c(c1)OCO3)[C@@H](C)CN([C@H](C)CO)S2(=O)=O`, -3.13% (inactive). For the compound `Cc1cccc(N(CC(O)CN(C)C)S(=O)(=O)c2ccccc2)c1` (stereo not given), the inhibition was -28.3% [at 12.3 µM] (inactive). Take `C[C@@H]1CN([C@H](C)CO)C(=O)c2cc(NC(=O)Nc3ccccc3)ccc2O[C@@H](C)CCCCO[C@H]1CN(C)Cc1ccc(C(F)(F)F)cc1`: the inhibition was 5.92% (inactive). In the case of `Cc1sc2nc(SCCO)n(-c3ccccc3)c(=O)c2c1C`, the inhibition is 14.7% [at 12.3 µM] (inactive). In the case of `CSc1ccc(Oc2cccc3c2S(=O)(=O)N([C@H](C)c2ccccc2)C[C@@H](COCc2ccccc2)O3)cc1C` it was 10.8% [at 12.3 µM] (inactive); in that of `CC(=O)c1ccc(S(=O)(=O)N2CCN(c3nc4c(C)c(C)ccc4cc3C#N)CC2)cc1`, 82.5% [at 12.3 µM] (active). With `C[C@H](CO)N1C[C@H](C)[C@H](CN(C)Cc2ccncc2)Oc2ncc(C#Cc3cccc(F)c3)cc2C1=O` the figure was 7.42% (inactive); with `O=C(Cc1ncc(C(F)(F)F)cc1Cl)Nc1cccc(Br)c1`, -3.53% [at 12.3 µM] (inactive). On to `Cc1ccc(OCC(=O)N2CCN(C(=O)c3cccnc3)CC2)cc1`, for which the inhibition was -3.51% [at 12.3 µM] (inactive). On to `COc1ccc(-c2cn[nH]c2-c2ccc(OC)cc2)cc1`, for which the inhibition is 60.2% [at 12.3 µM] (active).

Turning to `COc1ccccc1-c1c(C#N)c(N)nc2c1CCC2`, the inhibition is 24% [at 12.3 µM] (inactive). In the case of `CNc1nccc(-c2ccc(Cl)cc2)c1C#N` it was 58.1% [at 12.3 µM] (active); in that of `COC(=O)[C@@]1(C)[C@H]2C(=O)N(Cc3ccccc3)C(=O)[C@H]2[C@H]2CN=C(SCC3CC3)N21`, 84% [at 12.3 µM] (active); in that of `O=C(O)C(=Cc1ccc([N+](=O)[O-])cc1)CCc1ccccc1`, -1.24% [at 12.3 µM] (inactive).

Regarding `CCN(CC)CCN(C(=O)c1ccc(N2C(=O)CCC2=O)cc1)c1nc2cc3c(cc2s1)OCO3`, the inhibition is 13.5% [at 12.3 µM] (inactive).

As for `CC1CCCN(c2cccc3c2S(=O)(=O)N(Cc2ccc(F)cc2)[C@@H](C)[C@H](c2ccccc2)O3)C1` (stereo not given in full), the inhibition was -2.41% [at 12.3 µM] (inactive). In the case of `C[C@H]1CCCCO[C@@H](CN(C)Cc2ccc(C(=O)O)cc2)[C@@H](C)CN([C@@H](C)CO)C(=O)c2cc(NS(C)(=O)=O)ccc2O1` it was 18.6% (inactive).

`C[C@H](CO)N1C[C@H](C)[C@@H](CN(C)C(=O)Nc2ccc(F)cc2)OCCCC[C@H](C)Oc2ccc(NC(=O)c3ccncc3)cc2C1=O`: the inhibition was -27.7% (inactive). Turning to `O=C(Nc1nc(-c2ccc3c(c2)OCO3)cs1)c1ccncc1`, the inhibition is 71% [at 12.3 µM] (active). With `C[C@H](CO)N1C[C@H](C)[C@@H](CN(C)S(=O)(=O)c2ccccc2)Oc2c(NC(=O)c3ccc(-c4nccs4)cc3)cccc2C1=O` the figure was -55.7% (inactive); with `FC(F)(F)c1ccc(-n2cn[nH]c2=S)cc1`, 2.89% [at 12.3 µM] (inactive); with `Cc1cc(CNC(=O)c2cccc([N+](=O)[O-])c2)c2ccccc2n1`, 60.8% [at 12.3 µM] (active).

With `CN(C)c1ccnc(Nc2ccc(F)cc2)c1C#N`, the inhibition is 2.55% [at 12.3 µM] (inactive). Consider `CCCOc1ccc(F)cc1-c1cc(C(=O)NCc2ccc(F)cc2)[nH]n1`, for which the inhibition is -16.3% [at 12.3 µM] (inactive).

For `Cc1ccc2nc(-c3ccc(Br)cc3)cn2c1`, the inhibition is 34.5% [at 12.3 µM] (inactive).

For `C[C@@H]1CCCCO[C@H](CN(C)C)[C@H](C)CN([C@@H](C)CO)C(=O)c2cc(NS(=O)(=O)c3ccccc3)ccc2O1`, the inhibition is 19.2% (inactive). With `CC(C)OCCCNc1nc2c(c(=O)n(Cc3ccccc3F)c(=O)n2C)n1C` the figure was 4.04% [at 12.3 µM] (inactive). With `CCOC(=O)C1Cn2c(nc3c(c2=O)C(C)(CC)Cc2ccccc2-3)S1` (stereo not given) the figure was -68.6% [at 12.3 µM] (inactive); with `O=C1C=C(c2ccnc3cc(Cl)ccc23)C[C@@H](c2ccc3c(c2)OCO3)C1`, 65.8% [at 12.3 µM] (active). With `COCC(=O)N1C[C@H](C)[C@@H](OC)CN(C)C(=O)c2cc(NC(=O)c3ccc(OC)cc3)ccc2OC[C@H]1C` the figure was -0.959% (inactive); with `CN(C)C(=O)c1cccc(-c2cnc3c(NC=O)cc(-c4ccc(C(=O)N5CCOCC5)cc4)cn23)c1`, -15.1% [at 12.3 µM] (inactive); with `CC1(Cc2cccc(C#N)c2)C(=O)Nc2ccc(-c3cccc(C(F)(F)F)c3)cc21` (stereo not given), 76.4% [at 12.3 µM] (active).

For the compound `COc1ccc(NC(=O)N(C)C[C@H]2Oc3ccc(NC(=O)NC(C)C)cc3CC(=O)N([C@H](C)CO)C[C@H]2C)cc1`, the inhibition is 2.47% (inactive).
